Measurements published in PubChem BioAssay (NCATS).
Results filed as inconclusive are left out. Values without a mark were called inactive. Calls follow the shape of the dose curve; as a rule, active = well fitted cell-killing curve with a large enough effect; inconclusive = small, poorly fitted or top-dose-only effect; inactive = flat fitted curve, though single readings scatter.

Experiment: Cell Viability - LYMP1-002 - Assay at 16 hr (AID 948);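 also: 0% = DMSO alone and full effect = 92 µM tetraoctylammonium bromide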
Details: LYMP1-002 lymphoblastoid cell viability; series mostly up to 92.2 µM; activity change, negative = cytotoxicity: at the top concentration
Description: NIH Chemical Genomics Center [NCGC]
NIH Molecular Libraries Screening Centers Network [MLSCN]
National Institutes of Environmental Health Sciences [NIEHS]
National Toxicology Program [NTP]
We have developed a 1536-well cell-based assay for quantitative high throughput screening (qHTS) against a number of cell lines to determine in vitro cytotoxicity of small molecules. This particular assay uses a human lymphoblastoid cell line (LYMP1-002) purchased from Coriell Institute for Medical Research.
NCGC Assay Protocol Summary:
The CellTiter-Glo luminescent cell viability assay (Promega) is a homogeneous method to measure the number of viable cells in culture. The end point readout of this assay is based on quantitation of intracellular ATP, an indicator of metabolic activity, using the luciferase reaction. Luciferase catalyzes the oxidation of beetle Luciferin to oxyluciferin and light in the presence of ATP. The luminescent signal is proportional to amount of ATP present.
Using the CellTiter-Glo luminescent cell viability assay, the amount of cellular ATP was measured in the lymphoblastoid cell line with complete culture medium following compound treatment for 16 hours. The assay was performed in opaque white Kalypsys 1536-well plates. In the screen, tetraoctylammonium bromide was used as positive control. Library compounds were measured for their ability to cause acute toxicity in the cell line, as reflected by a decrease in intracellular ATP levels, in a concentration-dependent manner. […] AC50 values were determined from concentration-response data modeled with the standard Hill equation.
qHTS protocol for CellTiter Glo lymphoblastoid cellular assay
[Step] [Parameter] [Value] [Description]
1. Reagent; 5 uL; 2500 lymphoblastoid cells/well
2. Time; 5 hr; 37 C incubation
4. Controls; 23 nL; Tetraoctylammonium bromide 6.4pM to 92 uM
5. Time; 16 hr; 37 C incubation
6. Reagent; 5 uL; CellTiter Glo reagent
7. Time; 30 min; Room Temperature
8. Detection; Luminescence; Viewlux plate reader
Keywords: cell viability, cytotoxicity, lymphoblastoid cell line, luminescence, NTPHTS, NTPHTS_NCGC, NIEHS, DSSTox, MLSMR, MLSCN, NIH Roadmap, qHTS, NCGC

| SMILES | activity change, negative = cytotoxicity |
| --- | --- |
| C/C(C=O)=C/c1ccccc1 | 1.44% |
| Clc1ccccn1 | -4.57% |
| OC1CCCC1 | -2.73% |
| CC(=O)c1cc(C)oc1C | -2.25% |
| Cc1ccccc1C(N)=O | -2.46% |
| CCC(C)(C)OC | -4.06% |
| Cc1ccc(C)c(N)c1 | -4.81% |
| Nc1ccc([N+](=O)[O-])c(N)c1 | 1.88% |
| Clc1ccc(Cl)c(Cl)c1Cl | -0.49% |
| Cc1cc(C)cc(N)c1 | -7.29% |
| CC=C(Cl)Cl | -2.1% |
| Nc1ccc(Cl)cc1[N+](=O)[O-] | -4.21% |
| CCOC(=O)C(C)C(C)=O (stereo not given) | -1.38% |
| Cc1ccc(C)o1 | -1.6% |
| CC(=O)Nc1cccc(N)c1 | -5.44% |
| CCNS(=O)(=O)c1ccc(C)cc1 | -2.82% |
| CCOc1ccccc1N | -2.48% |
| CCOCC(=O)O | 0.502% |
| O=C(O)/C=C/C(=O)O | -1.96% |
| COc1cccc2sc(N)nc12 | 0.537% |

| SMILES | activity change, negative = cytotoxicity |
| --- | --- |
| CSc1ccc(C=O)cc1 | -3.49% |
| NC(=O)/N=N/C(N)=O | -4.36% |
| CC(C)Nc1ccccc1 | 1.34% |
| C=CCOC(=O)COCCC(C)C | -4.39% |
| O=C(O)c1ccc(C(=O)O)cc1 | 1.31% |
| CC(=O)c1cccc([N+](=O)[O-])c1 | -8.95% |
| C=CCn1c(=O)n(CC=C)c(=O)n(CC=C)c1=O | -0.376% |
| O=C(O)c1cccc(Cl)c1Cl | 2.05% |
| CCCCC(CC)C(=O)O (stereo not given) | -7.46% |
| Nc1nc2ccccc2[nH]1 | -3.08% |
| CCCCCCCCC | 2.76% |
| C/C=C(/C)C#N | -12% |
| CC/C=C1/OC(=O)c2ccccc21 | 2.17% |
| CSCCC=O | -5.36% |
| C1COC1 | 0.469% |
| CC(=O)c1ccccn1 | -5.9% |
| Cc1ccc([N+](=O)[O-])c(N)c1 | 2.62% |
| O=C(O)c1ccccc1C(=O)O | -4.05% |
| C=CC(=O)NC(C)C | -3.85% |
| CC(=O)OCCC(C)C | -2.76% |
